In PubChem BioAssay (NCATS):
Inconclusive results are not listed. Activity calls are given as the source filed them. Calls follow the shape of the dose curve; as a rule, active = well fitted cell-killing curve with a large enough effect; inconclusive = small, poorly fitted or top-dose-only effect, or effect the other way; inactive = flat fitted curve, though single readings scatter.

Experiments:
Test in all cases: Primary qHTS to identify gynecologic anti-cancer compounds using libraries of approved drugs and bioactive compounds (AID 1345084); also: nearly all actives have a fitted effect of over 55% in size
Details in all cases: Gynecologic cancer cell panel viability, ATPlite luminescence, 48 h; series mostly up to 57.5 µM
SKOV3 = tested on: SKOV3
How it was run: (§1)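 ATP-based viability (ATPlite), 1,000 cells/well, 16 h pre-incubation, 48 h compound at 37 C, 5% CO2, 15 min RT before read.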

Tov-21-G = tested on: Tov-21-G
How it was run: as §1

Tov112D = tested on: Tov112D
How it was run: as §1
% is scaled to controls: 0 for no effect and ±100 for the full control effect.

CC[C@H](NC(=O)c1c(O)c(-c2ccccc2)nc2ccccc12)c1ccccc1
inactive: Potency (SKOV3) | Potency (Tov-21-G) | Potency (Tov112D)

CC(=O)NC(C(=O)OC1CCC(C)(C)C2CC=C3C(=O)OCC3C12C)C(C)C (centres undefined)
inactive: Potency (SKOV3) | Potency (Tov-21-G) | Potency (Tov112D)

C=C1C(OC(C)=O)CCC2(C)CCC(C(C)(C)O)CC12 (centres undefined)
inactive: Potency (SKOV3) | Potency (Tov-21-G) | Potency (Tov112D)

NC(Cc1c[nH]c2ccc(O)cc12)C(=O)O (centres undefined)
inactive: Potency (SKOV3) | Potency (Tov-21-G) | Potency (Tov112D)

O=C(/C=C/c1ccc(O)c(O)c1)OC[C@H]1O[C@@H](OC2CCCCC2O)[C@H](O)[C@@H](O)[C@@H]1O (some centres undefined)
inactive: Potency (SKOV3) | Potency (Tov-21-G) | Potency (Tov112D)

COc1cc([C@@H](O[C@@H]2O[C@H](CO)[C@@H](O)[C@H](O)[C@H]2O)[C@@H]2CO[C@H](c3ccc(O)c(OC)c3)[C@H]2CO)ccc1O
inactive: Potency (SKOV3) | Potency (Tov-21-G) | Potency (Tov112D)

COC(=O)C1=CO[C@@H](O[C@@H]2O[C@H](CO)[C@@H](O)[C@H](O)[C@H]2O)/C(=C\CO)[C@@H]1CC(=O)OCCc1ccc(O)cc1
inactive: Potency (SKOV3) | Potency (Tov-21-G) | Potency (Tov112D)

CC1(C)C=Cc2c(ccc3c2[N+]([O-])=C2C3(O)CC34NC(=O)C5(CCCN5C3=O)CC4C2(C)C)O1 (centres undefined)
inactive: Potency (SKOV3) | Potency (Tov-21-G) | Potency (Tov112D)

C/C(=C\C1CCC(C)C2CCC3(C)OC123)C(=O)O (centres undefined)
inactive: Potency (SKOV3) | Potency (Tov-21-G) | Potency (Tov112D)

CC1(C)CCC[C@]2(C)C1CC=C(CO)[C@H]2CC/C(=C/CO)CO (some centres undefined)
inactive: Potency (SKOV3) | Potency (Tov-21-G) | Potency (Tov112D)

CC(=O)/C=C/C1(O)C(C)(C)CC(O)CC1(C)O (centres undefined)
inactive: Potency (SKOV3) | Potency (Tov-21-G) | Potency (Tov112D)

COc1ccc(-n2c(SCC#N)nc3sc4c(c3c2=O)CCCC4)cc1
inactive: Potency (SKOV3) | Potency (Tov-21-G) | Potency (Tov112D)

CC(C)C1C(OC(=O)/C=C/c2ccccc2)CC2(C)OC2CCC2(C)OC2C1O (centres undefined)
inactive: Potency (SKOV3) | Potency (Tov-21-G) | Potency (Tov112D)

CC1=CCC[C@@H]2[C@](CCc3ccoc3)(C(=O)O)[C@H](C)CC[C@@]12C
inactive: Potency (SKOV3) | Potency (Tov-21-G) | Potency (Tov112D)

CCC(=O)N1CCc2cc(OC)c(O)cc2C1
inactive: Potency (SKOV3) | Potency (Tov-21-G) | Potency (Tov112D)

C=Cc1ccc(O[C@@H]2O[C@H](CO[C@@H]3O[C@@H](C)[C@H](O)[C@@H](O)[C@H]3O)[C@@H](O)[C@H](O)[C@H]2O)cc1
inactive: Potency (SKOV3) | Potency (Tov-21-G) | Potency (Tov112D)

COC(=O)[C@H](Cc1cccc(C(=N)N)c1)[C@@H](C)NC(=O)c1ccc(-c2cc[n+]([O-])cc2)cc1
inactive: Potency (SKOV3) | Potency (Tov-21-G) | Potency (Tov112D)

O=C(O)C[C@H]1CCC(=O)[C@@H]1C/C=C\CCO
inactive: Potency (SKOV3) | Potency (Tov-21-G) | Potency (Tov112D)

C=C1CCC2[C@](C)(CCC[C@]2(C)C(=O)O)[C@H]1CC/C(C)=C/C(=O)OC (some centres undefined)
inactive: Potency (SKOV3) | Potency (Tov-21-G) | Potency (Tov112D)

CC(C)=CC[C@H]1O[C@]2(O)C([C@H]3CCC4[C@@]5(C)CC[C@H](O[C@@H]6O[C@H](CO)[C@H](O)[C@H](O[C@@H]7O[C@H](CO)[C@@H](O)[C@H](O)[C@H]7O)[C@H]6O[C@@H]6O[C@@H](C)[C@H](O)[C@@H](O)[C@H]6O)C(C)(C)C5CC[C@@]4(C)[C@]3(C)[C@H]2O)[C@@]1(C)O (some centres undefined)
inactive: activity change, negative = cytotoxicity (SKOV3) 28% [at 11.6 µM] | activity change, negative = cytotoxicity (Tov-21-G) -2.04% [at 11.6 µM] | activity change, negative = cytotoxicity (Tov112D) 6.89% [at 11.6 µM]

CCOC(=O)C1=C(N)Oc2ccc(Cl)cc2C1C(C#N)C(=O)OCC (centres undefined)
inactive: Potency (SKOV3) | Potency (Tov-21-G) | Potency (Tov112D)

CC1=C2CC(C)(C)CC2C(O)C2=C(C1)C(=O)OC2O (centres undefined)
inactive: Potency (SKOV3) | Potency (Tov-21-G) | Potency (Tov112D)

CC1=COC(OC2OC(CO)C(O)C(O)C2O)C2C(CO)CC(OC(=O)/C=C/c3ccc(O)cc3)C12 (centres undefined)
inactive: Potency (SKOV3) | Potency (Tov-21-G) | Potency (Tov112D)

COC(=O)C1=CO[C@@H](O[C@@H]2O[C@H](CO)[C@@H](O)[C@H](O)[C@H]2O)[C@H]2[C@@H]1C=C[C@]21C=C([C@H](C)OC(=O)/C=C/c2ccc(O[C@@H]3O[C@H](CO)[C@@H](O)[C@H](O)[C@H]3O)cc2)C(=O)O1
inactive: Potency (SKOV3) | Potency (Tov-21-G) | Potency (Tov112D)

CC(=O)/C=C/[C@H]1[C@](C)(O)[C@@H](O)[C@H](O)C2C(C)(C)CCC[C@@]21C (some centres undefined)
inactive: Potency (SKOV3) | Potency (Tov-21-G) | Potency (Tov112D)

C/C=C(\C)C(=O)OCC1OC(OCC2OC(OC3(CO)OC(CO)C(O)C3O)C(O)C(O)C2O)C(O)C(O)C1O (centres undefined)
inactive: Potency (SKOV3) | Potency (Tov-21-G) | Potency (Tov112D)

C/C=C(/C)C(=O)OC1CC(C)(C)CC2C3=CCC4C5(C)CCC(OC6OC(C)C(OC7OC(C(=O)O)C(O)C(OC8OC(CO)C(O)C(O)C8OC8OC(CO)C(O)C(O)C8O)C7O)C(O)C6O)C(C)(C)C5CCC4(C)C3(C)C(OC(=O)/C=C/C=C/C=C/CCC)C(OC(C)=O)C12CO (centres undefined)
inactive: activity change, negative = cytotoxicity (SKOV3) -20.2% [at 6.55 µM] | activity change, negative = cytotoxicity (Tov-21-G) -0.72% [at 6.55 µM] | activity change, negative = cytotoxicity (Tov112D) 1.97% [at 6.55 µM]

CC1(C)C2CC[C@]3(C)C(C(=O)C=C4[C@H]5C[C@@](C)(C(=O)O)CC[C@]5(C)CC[C@]43C)[C@@]2(C)CC[C@@H]1O (some centres undefined)
inactive: Potency (SKOV3) | Potency (Tov-21-G) | Potency (Tov112D)

O=C(N[C@H](Cc1ccccc1)C(=O)O)c1sc2cc(F)ccc2c1Cl
inactive: Potency (SKOV3) | Potency (Tov-21-G) | Potency (Tov112D)

C/C=C/C1OC2=C(C(=O)OC2(C)O)C(O)C1O (centres undefined)
inactive: Potency (SKOV3) | Potency (Tov-21-G) | Potency (Tov112D)

CC1=CC(=O)[C@]2(O[C@@H]3O[C@@H](C)[C@H](O)[C@@H](O)[C@H]3O)C=CO[C@@H](O[C@@H]3O[C@H](CO)[C@@H](O)[C@H](O)[C@H]3O)[C@H]12
inactive: Potency (SKOV3) | Potency (Tov-21-G) | Potency (Tov112D)

C[C@]1(OC(=O)/C=C\c2ccc(O)cc2)C[C@@H](O)[C@]2(O)C=CO[C@@H](O[C@@H]3O[C@H](CO)[C@@H](O)[C@H](O)[C@H]3O)C12 (some centres undefined)
inactive: Potency (SKOV3) | Potency (Tov-21-G) | Potency (Tov112D)

C[C@@H]1O[C@@H](O[C@H]2[C@H](O)[C@@H](O)[C@H](OC[C@H]3O[C@@H](OC(=O)[C@]45CCC(C)(C)C[C@H]4C4=CCC6[C@@]7(C)C[C@@H](O)[C@H](O)[C@@](C)(CO)C7[C@H](O)C[C@@]6(C)[C@]4(C)CC5)[C@H](O)[C@@H](O)[C@@H]3O)O[C@@H]2CO)[C@H](O)[C@H](O)[C@H]1O (some centres undefined)
inactive: activity change, negative = cytotoxicity (SKOV3) -6.07% [at 11.6 µM] | activity change, negative = cytotoxicity (Tov-21-G) -3.2% [at 11.6 µM] | activity change, negative = cytotoxicity (Tov112D) -3.4% [at 11.6 µM]

C=C(C)[C@@]1(O)C[C@@]2(C)C(=CC1=O)CC[C@@H](O)[C@@H]2C
inactive: Potency (SKOV3) | Potency (Tov-21-G) | Potency (Tov112D)

C[C@@H]1O[C@@H](O[C@H]2[C@H](O[C@H]3[C@H](O[C@H]4CC[C@@]5(C)C(CC[C@]6(C)C5CC=C5[C@@H]7CC(C)(C)C[C@@H](O)[C@]7(C)CC[C@]56C)[C@@]4(C)CO)O[C@H](C(=O)O)[C@@H](O)[C@@H]3O)O[C@H](C(=O)O)[C@H](O)[C@@H]2O)[C@H](O)[C@H](O)[C@H]1O (some centres undefined)
inactive: activity change, negative = cytotoxicity (SKOV3) 10.8% [at 11.6 µM] | activity change, negative = cytotoxicity (Tov-21-G) 13.2% [at 11.6 µM] | activity change, negative = cytotoxicity (Tov112D) 5.35% [at 11.6 µM]

CC(C)CC(=O)OC[C@@]1(O)C[C@@]23CC[C@H]4[C@@](C)(CCC[C@@]4(C)C(=O)O)[C@@H]2CC[C@@H]1C3
inactive: Potency (SKOV3) | Potency (Tov-21-G) | Potency (Tov112D)

CC[C@H]1OC(=O)[C@H](C)[C@@H](O[C@H]2C[C@@](C)(OC)[C@@H](O)[C@H](C)O2)C(C)[C@@H](O[C@@H]2O[C@H](C)C[C@H](N(C)C)[C@H]2O)[C@](C)(O)C[C@@H](C)CN(C)[C@H](C)[C@@H](O)[C@]1(C)O (some centres undefined)
inactive: Potency (SKOV3) | Potency (Tov-21-G) | Potency (Tov112D)

CC1CC(=O)C2=C(O1)OC1(C)CCC3C(C)(C)C4OC4C(=O)C3(C)C1C2 (centres undefined)
inactive: Potency (SKOV3) | Potency (Tov-21-G) | Potency (Tov112D)

C=C1CCC[C@]2(C)CC[C@@](O)(C(=C)C(=O)O)C[C@@H]12
inactive: Potency (SKOV3) | Potency (Tov-21-G) | Potency (Tov112D)

CSC(=O)OCC1=C[C@@H]2OC(=O)C3=CO[C@@H](O[C@@H]4O[C@H](CO)[C@@H](O)[C@H](O)[C@H]4O)[C@H]1[C@@H]32
inactive: Potency (SKOV3) | Potency (Tov-21-G) | Potency (Tov112D)

CC1=C2C[C@H]3OC(=O)[C@H](O)[C@@]4(O)[C@@H](C)[C@@H](O)[C@H](O)C([C@@]2(C)[C@H](O)[C@@H](O)C1)[C@@]34C (some centres undefined)
inactive: Potency (SKOV3) | Potency (Tov-21-G) | Potency (Tov112D)

C=C1CC2C(C)(CCC(=O)O)C(C(C)(C)O)CCC2(C)C2(C(=O)OC)C(=O)C(C)(O)C(=O)C12C (centres undefined)
inactive: Potency (SKOV3) | Potency (Tov-21-G) | Potency (Tov112D)

O=C(OC[C@H]1O[C@@H](Oc2ccccc2COC(=O)C2(O)C=CCCC2O)[C@H](O)[C@@H](O)[C@@H]1O)c1ccccc1 (some centres undefined)
inactive: Potency (SKOV3) | Potency (Tov-21-G) | Potency (Tov112D)

O=C(/C=C/c1ccc(O)c(O)c1)O[C@@H]1[C@@H](O)[C@H](OC2CCCCC2O)O[C@H](CO)[C@H]1O (some centres undefined)
inactive: Potency (SKOV3) | Potency (Tov-21-G) | Potency (Tov112D)

CC1(C)CC[C@]2(C(=O)O[C@@H]3O[C@H](CO)[C@@H](O)[C@H](O)[C@H]3O)CC[C@]3(C)C(=CCC4[C@@]5(C)CC[C@H](O[C@@H]6O[C@H](C(=O)O)[C@@H](O)[C@H](O)[C@H]6OC6OC(CO)C(O)C(O)C6O)C(C)(C)C5CC[C@]43C)[C@@H]2C1 (some centres undefined)
inactive: activity change, negative = cytotoxicity (SKOV3) 14.1% [at 11.6 µM] | activity change, negative = cytotoxicity (Tov-21-G) 6.86% [at 11.6 µM] | activity change, negative = cytotoxicity (Tov112D) 7.56% [at 11.6 µM]

CC(=O)/C=C/C1C(C)CC(O[C@@H]2O[C@H](CO)[C@@H](O)[C@H](O)[C@H]2O)CC1(C)C (some centres undefined)
inactive: Potency (SKOV3) | Potency (Tov-21-G) | Potency (Tov112D)

CC1=CC(=O)CC(C)(C)C1CO[C@@H]1O[C@H](CO)[C@@H](O)[C@H](O)[C@H]1O (some centres undefined)
inactive: Potency (SKOV3) | Potency (Tov-21-G) | Potency (Tov112D)

COC(=O)C1=CO[C@@H](O[C@@H]2O[C@H](CO[C@@H]3O[C@H](CO)[C@@H](O)[C@H](O)[C@H]3O)[C@@H](O)[C@H](O)[C@H]2O)[C@@H]2C(CO)=CC[C@H]12
inactive: Potency (SKOV3) | Potency (Tov-21-G) | Potency (Tov112D)
